Source: the supplement of paper PMC8728848
This is one part of a sample in which the strongest signals are shown more often than they occur.

How the values were obtained:
Test in all cases: glycan array binding signal (z-score within array); higher = stronger binding
Settings in all cases: glycan notation: IUPAC condensed, linker removed
[1] = biological target: Gal(b1-4)GlcNAc(b1-3)Gal(b1-4)GlcNAc(b1-3)Gal(b1-4)GlcNAc(b1-3)Gal(b1-4)GlcNAc(b1-2)Man(a1-3)[Gal(b1-4)GlcNAc(b1-3)Gal(b1-4)GlcNAc(b1-3)Gal(b1-4)GlcNAc(b1-3)Gal(b1-4)GlcNAc(b1-2)Man(a1-6)]Man(b1-4)GlcNAc(b1-4)GlcNAc
Outline: (§1)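 Glycan array binding is given as a within-array Z-score, which can be read as non-binding when negative. The arrays, 3228 of them, came from the Consortium for Functional Glycomics database and were retained only where the protein sequence was available. Z-scores were averaged across arrays of the same protein sequence at different concentrations or buffers and across linkers.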

[2] = biological target: Gal(b1-4)GlcNAc(b1-3)Gal(b1-4)GlcNAc(b1-3)Gal(b1-4)GlcNAc(b1-3)Gal(b1-4)GlcNAc(b1-2)Man(a1-3)[Gal(b1-4)GlcNAc(b1-3)Gal(b1-4)GlcNAc(b1-3)Gal(b1-4)GlcNAc(b1-3)Gal(b1-4)GlcNAc(b1-2)Man(a1-6)]Man(b1-4)GlcNAc(b1-4)[Fuc(a1-6)]GlcNAc
Outline: as §1

[3] = biological target: Gal(b1-4)GlcNAc(b1-3)Gal(b1-4)GlcNAc(b1-3)Gal(b1-4)GlcNAc(b1-3)Gal(b1-4)GlcNAc(b1-2)[Gal(b1-4)GlcNAc(b1-3)Gal(b1-4)GlcNAc(b1-3)Gal(b1-4)GlcNAc(b1-3)Gal(b1-4)GlcNAc(b1-6)]Man(a1-6)[Gal(b1-4)GlcNAc(b1-3)Gal(b1-4)GlcNAc(b1-3)Gal(b1-4)GlcNAc(b1-3)Gal(b1-4)GlcNAc(b1-2)Man(a1-3)]Man(b1-4)GlcNAc(b1-4)[Fuc(a1-6)]GlcNAc
Outline: as §1

[4] = biological target: Gal(b1-4)GlcNAc(b1-3)Gal(b1-4)GlcNAc(b1-3)Gal(b1-4)GlcNAc(b1-3)Gal(b1-4)GlcNAc(b1-3)Gal(b1-4)GlcNAc(b1-2)Man(a1-3)[Gal(b1-4)GlcNAc(b1-3)Gal(b1-4)GlcNAc(b1-3)Gal(b1-4)GlcNAc(b1-3)Gal(b1-4)GlcNAc(b1-3)Gal(b1-4)GlcNAc(b1-2)Man(a1-6)]Man(b1-4)GlcNAc(b1-4)GlcNAc
Outline: as §1

[5] = biological target: Gal(b1-4)GlcNAc(b1-3)Gal(b1-4)GlcNAc(b1-3)Gal(b1-4)GlcNAc(b1-3)Gal(b1-4)GlcNAc(b1-3)Gal(b1-4)GlcNAc(b1-2)Man(a1-3)[Gal(b1-4)GlcNAc(b1-3)Gal(b1-4)GlcNAc(b1-3)Gal(b1-4)GlcNAc(b1-3)Gal(b1-4)GlcNAc(b1-3)Gal(b1-4)GlcNAc(b1-2)Man(a1-6)]Man(b1-4)GlcNAc(b1-4)[Fuc(a1-6)]GlcNAc
Outline: as §1

[6] = biological target: Gal(b1-4)GlcNAc(b1-3)Gal(b1-4)GlcNAc(b1-3)Gal(b1-4)GlcNAc(b1-3)Gal(b1-4)GlcNAc(b1-3)Gal(b1-4)GlcNAc(b1-2)[Gal(b1-4)GlcNAc(b1-3)Gal(b1-4)GlcNAc(b1-3)Gal(b1-4)GlcNAc(b1-3)Gal(b1-4)GlcNAc(b1-3)Gal(b1-4)GlcNAc(b1-6)]Man(a1-6)[Gal(b1-4)GlcNAc(b1-3)Gal(b1-4)GlcNAc(b1-3)Gal(b1-4)GlcNAc(b1-3)Gal(b1-4)GlcNAc(b1-3)Gal(b1-4)GlcNAc(b1-2)Man(a1-3)]Man(b1-4)GlcNAc(b1-4)[Fuc(a1-6)]GlcNAc
Outline: as §1

[7] = biological target: Gal(b1-4)GlcNAc(b1-3)Gal(b1-4)GlcNAc(b1-3)Gal(b1-4)GlcNAc(b1-3)Gal(b1-4)GlcNAc(b1-3)Gal(b1-4)GlcNAc(b1-3)Gal(b1-4)GlcNAc(b1-2)Man(a1-3)[Gal(b1-4)GlcNAc(b1-3)Gal(b1-4)GlcNAc(b1-3)Gal(b1-4)GlcNAc(b1-3)Gal(b1-4)GlcNAc(b1-3)Gal(b1-4)GlcNAc(b1-3)Gal(b1-4)GlcNAc(b1-2)Man(a1-6)]Man(b1-4)GlcNAc(b1-4)GlcNAc
Outline: as §1

Gal6S(b1-4)GlcNAc = biological target: Gal6S(b1-4)GlcNAc
Outline: as §1

[8] = biological target: GalNAc(b1-3)Gal(a1-6)Gal(b1-4)Glc
Outline: as §1

GalNAc3S(b1-4)GlcNAc3S = biological target: GalNAc3S(b1-4)GlcNAc3S
Outline: as §1

GalNAc4S6S(b1-4)GlcNAc = biological target: GalNAc4S6S(b1-4)GlcNAc
Outline: as §1

[9] = biological target: GlcNAc(a1-4)Gal(b1-4)GlcNAc(b1-3)Gal(b1-4)[Fuc(a1-3)]GlcNAc(b1-3)Gal(b1-4)[Fuc(a1-3)]GlcNAc
Outline: as §1

[10] = biological target: GlcNAc(b1-2)Man(a1-3)[GlcNAc(b1-4)][GlcNAc(b1-2)Man(a1-6)]Man(b1-4)GlcNAc(b1-4)GlcNAc
Outline: as §1

[11] = biological target: GlcNAc(b1-3)Gal(b1-4)GlcNAc(b1-3)Gal(b1-4)GlcNAc(b1-3)Gal(b1-4)GlcNAc(b1-3)Gal(b1-4)GlcNAc(b1-2)Man(a1-3)[GlcNAc(b1-3)Gal(b1-4)GlcNAc(b1-3)Gal(b1-4)GlcNAc(b1-3)Gal(b1-4)GlcNAc(b1-3)Gal(b1-4)GlcNAc(b1-2)Man(a1-6)]Man(b1-4)GlcNAc(b1-4)GlcNAc
Outline: as §1

[12] = biological target: GlcNAc(b1-3)Gal(b1-4)GlcNAc(b1-3)Gal(b1-4)GlcNAc(b1-3)Gal(b1-4)GlcNAc(b1-3)Gal(b1-4)GlcNAc(b1-2)Man(a1-3)[GlcNAc(b1-3)Gal(b1-4)GlcNAc(b1-3)Gal(b1-4)GlcNAc(b1-3)Gal(b1-4)GlcNAc(b1-3)Gal(b1-4)GlcNAc(b1-2)Man(a1-6)]Man(b1-4)GlcNAc(b1-4)[Fuc(a1-6)]GlcNAc
Outline: as §1

GlcNAc(b1-3)Man = biological target: GlcNAc(b1-3)Man
Outline: as §1

[13] = biological target: GlcNAc6S(b1-3)Gal(b1-4)GlcNAc
Outline: as §1

[14] = biological target: Neu5Ac(a2-3)Gal(b1-3)GalNAc(b1-3)Gal(a1-4)Gal(b1-4)Glc
Outline: as §1

[15] = biological target: Neu5Ac(a2-3)Gal(b1-3)GalNAc(b1-4)[Neu5Ac(a2-8)Neu5Ac(a2-3)]Gal(b1-4)Glc
Outline: as §1

[16] = biological target: Neu5Ac(a2-3)Gal(b1-3)[Fuc(a1-4)]GlcNAc(b1-3)Gal(b1-3)[Fuc(a1-4)]GlcNAc
Outline: as §1

[17] = biological target: Neu5Ac(a2-3)Gal(b1-4)GlcNAc(b1-2)Man
Outline: as §1

[18] = biological target: Neu5Ac(a2-3)Gal(b1-4)GlcNAc(b1-2)[Neu5Ac(a2-3)Gal(b1-4)GlcNAc(b1-4)]Man(a1-3)[GlcNAc(b1-4)][Neu5Ac(a2-3)Gal(b1-4)GlcNAc(b1-4)Man(a1-6)]Man(b1-4)GlcNAc(b1-4)GlcNAc
Outline: as §1

[19] = biological target: Neu5Ac(a2-3)Gal(b1-4)GlcNAc(b1-3)Gal(b1-4)GlcNAc(b1-6)[Gal(b1-3)]GalNAc
Outline: as §1

[20] = biological target: Neu5Ac(a2-3)Gal(b1-4)GlcNAc(b1-6)GalNAc
Outline: as §1

[21] = biological target: Neu5Ac(a2-3)GalNAc(b1-4)GlcNAc
Outline: as §1

[22] = biological target: Neu5Ac(a2-3)[GalNAc(b1-4)]Gal(b1-4)GlcNAc(b1-3)GalNAc
Outline: as §1

[23] = biological target: Neu5Ac(a2-6)Gal(b1-4)GlcNAc(b1-3)Gal(b1-4)GlcNAc(b1-3)Gal(b1-4)GlcNAc(b1-2)Man(a1-3)[Neu5Ac(a2-6)Gal(b1-4)GlcNAc(b1-3)Gal(b1-4)GlcNAc(b1-3)Gal(b1-4)GlcNAc(b1-2)Man(a1-6)]GalNAc
Outline: as §1

[24] = biological target: Neu5Ac(a2-6)Gal(b1-4)GlcNAc(b1-3)Gal(b1-4)GlcNAc(b1-6)[Gal(b1-3)]GalNAc
Outline: as §1

[25] = biological target: Neu5Ac(a2-8)Neu5Ac(a2-3)Gal(b1-4)Glc
Outline: as §1

B1: LBL-152 (Laetiporus bicolor), B0D650 (protein)
chain: MSNEYNPPLGIAFRLCGLASDRVLFSRVSPSPEVFHHPKSEVYPDQWFVAIPGSGQNAGCYAIKSKNTGKVLFSRMSPDPRVGHIDGDGKYPDNWFKFEAGSGKYAGYFRLRAVASDTVLVSRTSTGTDTQVINYPATSAKYDDQYFTILFDHHHHHH
B1 was tested, and the “glycan array binding signal (z-score)” value [1] was 5.39, the “glycan array binding signal (z-score)” value [2] was 8.72 and the “glycan array binding signal (z-score)” value [3] was 6.24. The “glycan array binding signal (z-score)” value [4] was 10.6, the “glycan array binding signal (z-score)” value [5] was 9.73 and the “glycan array binding signal (z-score)” value [6] was 7.26. The “glycan array binding signal (z-score)” value [7] was 5.94, the “glycan array binding signal (z-score)” value (Gal6S(b1-4)GlcNAc) was -0.151 and the “glycan array binding signal (z-score)” value [8] was -0.159. The “glycan array binding signal (z-score)” value (GalNAc3S(b1-4)GlcNAc3S) was -0.163, the “glycan array binding signal (z-score)” value (GalNAc4S6S(b1-4)GlcNAc) was -0.15 and the “glycan array binding signal (z-score)” value [9] was -0.147. The “glycan array binding signal (z-score)” value [10] was -0.153, the “glycan array binding signal (z-score)” value [11] was 3.47 and the “glycan array binding signal (z-score)” value [12] was 4.51. The “glycan array binding signal (z-score)” value (GlcNAc(b1-3)Man) was -0.156, the “glycan array binding signal (z-score)” value [13] was -0.157 and the “glycan array binding signal (z-score)” value [14] was -0.15. The “glycan array binding signal (z-score)” value [15] was -0.145, the “glycan array binding signal (z-score)” value [16] was -0.147 and the “glycan array binding signal (z-score)” value [17] was -0.149. The “glycan array binding signal (z-score)” value [18] was -0.16, the “glycan array binding signal (z-score)” value [19] was -0.162 and the “glycan array binding signal (z-score)” value [20] was -0.16. The “glycan array binding signal (z-score)” value [21] was -0.153, the “glycan array binding signal (z-score)” value [22] was -0.151 and the “glycan array binding signal (z-score)” value [23] was -0.134. For the same binder, the “glycan array binding signal (z-score)” value [24] was -0.154 and the “glycan array binding signal (z-score)” value [25] was -0.157.
